Here are results for 17 compounds from PubChem BioAssay (NCATS).

Assay in all cases: qHTS profiling for inhibitors of Plasmodium falciparum proliferation (AID 504749); also: nearly all actives have a fitted effect of over 60% in size
Common to all, as to conditions: P. falciparum in erythrocytes, SYBR Green DNA, 72 h; series mostly up to 28.7 µM

The test system of assay [1] is CP329. In a few lines: (§1)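 SYBR Green fluorescence of parasite DNA, read after lysis and overnight dark incubation, measured growth over 72 h in erythrocyte culture at 0.3% parasitemia and 2.5% hematocrit. Data normalised to DMSO and 0.29 uM artemisinin, with plate-drift correction.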
Assay [2] deals with CP335. The gist of the method: as §1
In assay [3] the test system is CP268. In a few lines:
as §1

Assay [4] deals with CP269. In a few lines:
as §1

The subject of assay [5] is CP291. In a few lines:
as §1

In assay [6] the test system is CP297. The gist of the method:
as §1

For assay [7], the system named is CP305. The gist of the method: as §1
In assay [8] the test system is CP315. In a few lines:
as §1

In assay [9] the test system is CP325. In a few lines: as §1
Assay [10] concerns CP286. The gist of the method: as §1

Inconclusive results are not listed. Active and inactive are the calls of the source. Calls follow the shape of the dose curve; as a rule, active = well fitted inhibition curve with a large enough effect; inconclusive = small, poorly fitted or top-dose-only effect; inactive = flat fitted curve, though single readings scatter.
Potency is read from the fitted curve at half-maximal effect.

With `COCCOC(=O)C1=C(C)NC(C)=C(C(=O)OC(C)C)C1c1cccc([N+](=O)[O-])c1` (centres undefined), the Potency result in assay [1] was “inactive”. The Potency in assay [2] is 4.78 µM (active).
For `CN(C)CCCN1c2ccccc2Sc2ccc(C(F)(F)F)cc21`, the Potency entry in [3], in assay [4], in [5], in [6], in assay [7] and in [8] was “inactive” throughout. The Potency entry in assay [9] and in [1] was “inactive” each time.
As for `CN(C)CC/C=C1\c2ccccc2COc2ccccc21`, the Potency result in assay [6] and in assay [8] was “inactive” in each case.
Turning to `CCc1cccc(N(C)C(N)=Nc2cccc3ccccc23)c1`, the Potency in [10] was 8.91 µM (active). For the same compound, in assay [8], the Potency entry was “inactive”.
As to `CC(=O)[C@]1(O)Cc2c(O)c3c(c(O)c2[C@@H](O[C@H]2C[C@H](N)[C@H](O)[C@H](C)O2)C1)C(=O)c1ccccc1C3=O`, the Potency in [3] was 9.53 µM (active); in assay [4], 10.7 µM (active); in [10], 1.41 µM (active); in [5], 9.53 µM (active); in assay [7] it was 8.49 µM (active); in assay [8], 15.1 µM (active). For the same compound, the Potency in assay [1] was 10.7 µM (active); in assay [2] it was 1.69 µM (active).
With `c1cnc(N2CCN(Cc3ccc4c(c3)OCO4)CC2)nc1`, the Potency result in assay [3], in assay [4], in [10], in assay [5], in [7] and in assay [8] was “inactive” in each case. For the same compound, the Potency entry in [9], in assay [1] and in assay [2] was “inactive” throughout.
On to `CCN(CC)CCNC(=O)c1cc(S(C)(=O)=O)ccc1OC`, for which the Potency entry in [10] and in [2] was “inactive” throughout.
In the case of `CN(C)CCN(Cc1cccs1)c1ccccn1`, the Potency in assay [6] is 3.38 µM (active); in assay [2], 8.49 µM (active). For the same compound, in assay [8], the Potency entry is “inactive”.
As to `CCCCCCCC/C=C\CCCCCCCC(=O)NCc1ccc(O)c(OC)c1`, the Potency entry in [3], in [4], in [6], in assay [7], in assay [8] and in assay [9] was “inactive” in each case. Moreover, the Potency result in [1] is “inactive”.
As for `CNCCC(Oc1ccccc1OC)c1ccccc1` (centres undefined), the Potency entry in assay [6] and in assay [8] was “inactive” in each case.
For `NC(=Nc1ccccc1)Nc1ccccc1`, the Potency entry in assay [3], in assay [4], in [10], in assay [5], in assay [7] and in [8] was “inactive” in each case. In addition, the Potency entry in [9], in [1] and in assay [2] was “inactive” each time.
For `NC(N)=N/N=C/c1c(Cl)cccc1Cl`, the Potency in assay [10] was 11.2 µM (active).
Regarding `OC(CCN1CCCCC1)(c1ccccc1)C1CCCCC1` (centres undefined), the Potency entry in [3], in [4], in assay [10], in [6], in assay [7] and in assay [8] was “inactive” throughout. The Potency result in assay [9] and in [1] was “inactive” each time.
`CN1C[C@H](C(=O)N[C@]2(C)O[C@@]3(O)[C@@H]4CCCN4C(=O)[C@H](Cc4ccccc4)N3C2=O)C[C@@H]2c3cccc4[nH]cc(c34)C[C@H]21`: the Potency in assay [3] is 15.1 µM (active); in assay [4], 8.49 µM (active); in assay [5] it was 16.9 µM (active); in assay [6], 4.26 µM (active); in assay [9], 12 µM (active); in [2], 8.49 µM (active).
As for `CC1=C(C)C(=O)C(CCCCC#CCCCC#CCO)=C(C)C1=O`, the Potency in [10] was 11.2 µM (active); in [6], 15.1 µM (active); in [2], 13.5 µM (active).
Take `CN(C(=O)CCCOc1ccc2[nH]c(=O)ccc2c1)C1CCCCC1`: the Potency entry in assay [3], in [4], in [10], in assay [7], in assay [8] and in [9] was “inactive” in each case. For the same compound, the Potency result in assay [1] and in assay [2] was “inactive” in each case.
In the case of `CCN1CCc2nc(N)oc2CC1`, the Potency result in assay [4], in [10], in assay [5], in [6], in assay [7] and in [8] was “inactive” each time. Further, the Potency result in assay [9], in assay [1] and in [2] was “inactive” each time.
